Test results: PubChem BioAssay
Calls of active or inactive are those of the source.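 How the source made its calls, unless noted: active means NADPH fluorescence slope more negative than the mean of all samples by about 3 SD, 99.7% confidence; inactive means the rest.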

How the values were obtained:
[1] = inhibitors of TNFa-induced NFkB p65 translocation, primary screen, imaging, HUVEC, MLSMR starter and 10KST1 sets (AID 438;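 active means inhibition above 20% together with a positive visual image hit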;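 further: compound added about 3h40 before a 20 min TNFalpha stimulation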;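 on inhibition: signal is the nuclear over cytoplasmic p65 intensity ratio per well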); settings: HUVEC TNFa-induced p65 nuclear translocation; cell count: measured here: nuclei count (cytotoxicity indicator), at 2.08 µM; inhibition: at 2 µM, stronger effect = higher value, 0% TNFa-plus-vehicle, 100% no-TNFa wells
[2] = reduction of polyQ htt aggregates in cells – imaging, exon1htt(103Q)mCFP cells, high-content imaging, primary screen (AID 483;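 active means visual image review flags a hit and inhibition of aggregation exceeds 20%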;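 further: compound exposure lasted 3 days before fixation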;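 on nuclei count: percent of the per-plate median nuclei count of sample wells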); settings: exon1htt(103Q)mCFP cell line, aggregate imaging, at 2 µM; inhibition of aggregation: stronger effect = higher value; nuclei count: measured here: cell count, toxicity
[3] = endothelial E-selectin expression blockers – imaging, HUVEC, immunofluorescence, MLSMR starter and 10KST1 sets, primary screen (AID 487;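 active means visually confirmed hit in the image check and inhibition above 20%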;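 on inhibition: signal is fraction of cell area covered by stained E-selectin grains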;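 on nuclei count: 100% = median nuclei count of all wells on the same plate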); settings: HUVEC TNFalpha-induced E-selectin immunofluorescence imaging, at 2 µM; inhibition: stronger effect = higher value; nuclei count: measured here: cell number, toxicity
[4] = biological target: Voltage-gated potassium channel subunit beta-2 (Rattus norvegicus) (UniProt P62483); assay: inhibitors of rat Kvbeta2 reductase activity – biochemical, NADPH fluorescence, primary screen (AID 622;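 active means fluorescence slope higher than the sample average by over 3 SD, cut at about -0.22 in these data, passing the limit was not always enough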;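 further: slope of raw intensity against log time taken from 70 to 1610 s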); settings: recombinant KvBeta, 4-cyanobenzaldehyde reduction, at 10 µM, stronger effect = higher value
[5] = biological target: Voltage-gated potassium channel subunit beta-2 (Rattus norvegicus) (UniProt P62483); assay: enhancers of rat Kvbeta2 NADPH turnover – biochemical, NADPH fluorescence, primary screen (AID 623); settings: Recombinant KvBeta, NADPH fluorescence decrease slope, 10 min; at 10 µM; stronger effect = lower value;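 further: fluorescence intensity change per second fitted from 20 to 320 s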
[6] = biological target: Alpha-2C adrenergic receptor (Homo sapiens) (UniProt P18825); assay: compounds altering alpha2C-coupled GIRK flux – cell-based, HEK293 alpha2C/GIRK1/2, thallium flux, primary screen (AID 624;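 active means fluorescence slope after compound addition differing from the mean of all screened samples at 99.7% confidence, in either direction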;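 further: slope of fluorescence ratio to pre-addition baseline per second over 15 to 24 s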); settings: thallium flux BTC fluorescence, at 10 µM, actives lie on both sides
[7] = blockers of RIG-like receptor reporter activation – cell-based, Sendai virus stimulus, luciferase, 10K MLSCN set, TLR/RLR signaling modifier project, primary screen (AID 602276;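 active means inhibition at or above 50% at 10 µM; inactive means inhibition below 50%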;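 further: firefly luciferase from ISG56 promoter only with Renilla not read in this screen; 0% = Sendai virus plus DMSO and 100% = medium plus DMSO without virus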); settings: HEK293 RL24 IRF3 luciferase reporter, at 10 µM, stronger effect = higher value
[8] = TLR3 IRF3 reporter activation blockers – cell-based, poly I:C stimulus, luciferase, 10K MLSCN set, primary screen (AID 602277;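 active means inhibition of the reporter signal at or above 50%; inactive means inhibition below 50%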); settings: HEK293-TLR3 RL24 IRF3 luciferase reporter, at 10 µM, stronger effect = higher value

Sequence of Alpha-2C adrenergic receptor (Homo sapiens) (P18825 whole entry, looked up): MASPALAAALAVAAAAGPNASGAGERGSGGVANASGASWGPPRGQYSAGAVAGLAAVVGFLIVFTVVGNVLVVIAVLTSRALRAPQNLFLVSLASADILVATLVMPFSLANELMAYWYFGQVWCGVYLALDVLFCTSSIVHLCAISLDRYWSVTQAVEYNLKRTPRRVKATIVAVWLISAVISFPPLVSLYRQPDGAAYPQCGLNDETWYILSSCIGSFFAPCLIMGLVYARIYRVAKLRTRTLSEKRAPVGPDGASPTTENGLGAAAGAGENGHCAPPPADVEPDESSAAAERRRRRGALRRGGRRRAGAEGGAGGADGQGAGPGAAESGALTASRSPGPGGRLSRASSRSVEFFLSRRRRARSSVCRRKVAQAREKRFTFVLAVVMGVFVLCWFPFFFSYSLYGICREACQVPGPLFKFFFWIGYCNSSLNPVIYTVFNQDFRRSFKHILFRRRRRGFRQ
Sequence of Voltage-gated potassium channel subunit beta-2 (Rattus norvegicus) (P62483 whole entry, looked up): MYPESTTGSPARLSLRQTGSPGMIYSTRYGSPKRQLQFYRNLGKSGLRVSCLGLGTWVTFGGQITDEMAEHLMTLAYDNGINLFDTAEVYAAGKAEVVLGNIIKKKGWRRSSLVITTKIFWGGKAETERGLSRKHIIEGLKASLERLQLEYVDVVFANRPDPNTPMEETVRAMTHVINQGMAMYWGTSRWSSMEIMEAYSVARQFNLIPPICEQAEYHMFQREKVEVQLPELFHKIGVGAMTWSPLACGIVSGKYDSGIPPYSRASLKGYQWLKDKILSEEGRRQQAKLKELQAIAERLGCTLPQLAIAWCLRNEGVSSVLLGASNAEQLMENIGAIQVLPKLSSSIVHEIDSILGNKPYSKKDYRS

COc1ccccc1C(=O)Nc1nc2ccc(S(C)(=O)=O)cc2s1
cell count [1]: 417 | inhibition [1]: -6.5% (inactive) | inhibition of aggregation [2]: -0.8% (inactive) | nuclei count [2]: 115% | inhibition [3]: -32.3% (inactive) | nuclei count [3]: 132% | fluorescence slope [4]: -0.241 (inactive) | NADPH fluorescence slope [5]: -6.6e-06 (inactive) | slope [6]: 0.00752 (inactive) | inhibition [7]: -2.51% (inactive) | inhibition [8]: -33.9% (inactive)

COc1cc(Cn2c(-c3nonc3N)nc3ccccc32)ccc1C
cell count [1]: 329 | inhibition [1]: -1.5% (inactive) | inhibition of aggregation [2]: -18.3% (inactive) | nuclei count [2]: 65% | inhibition [3]: -20.1% (inactive) | nuclei count [3]: 99.4% | fluorescence slope [4]: -0.591 (inactive) | NADPH fluorescence slope [5]: -1.7e-05 (inactive) | slope [6]: 0.00556 (inactive) | inhibition [7]: 29.4% (inactive) | inhibition [8]: 53.2% (active)

COCc1cc(C)nc(Nc2ccc(C)cc2C)c1C#N
cell count [1]: 635 | inhibition [1]: -12.3% (inactive) | inhibition of aggregation [2]: -34.1% (inactive) | nuclei count [2]: 113% | inhibition [3]: 24.1% (inactive) | nuclei count [3]: 120% | fluorescence slope [4]: -0.461 (inactive) | NADPH fluorescence slope [5]: 5.1e-08 (inactive) | slope [6]: 0.00615 (inactive) | inhibition [7]: -5.46% (inactive) | inhibition [8]: 12.7% (inactive)

Cc1ccccc1NC(=O)C1CCCN(S(=O)(=O)c2cccc3cccnc23)C1 (centres undefined)
cell count [1]: 613 | inhibition [1]: 6.8% (inactive) | inhibition of aggregation [2]: 21% (inactive) | nuclei count [2]: 71.1% | inhibition [3]: -45.4% (inactive) | nuclei count [3]: 112% | fluorescence slope [4]: -0.554 (inactive) | NADPH fluorescence slope [5]: 1.2e-05 (inactive) | slope [6]: 0.00703 (inactive) | inhibition [7]: 1.01% (inactive) | inhibition [8]: 13.7% (inactive)

COC(=O)/C=c1\sc2ncnn2c1=O
cell count [1]: 286 | inhibition [1]: -11% (inactive) | inhibition of aggregation [2]: 6.6% (inactive) | nuclei count [2]: 111% | inhibition [3]: -34.9% (inactive) | nuclei count [3]: 107% | fluorescence slope [4]: -0.624 (inactive) | NADPH fluorescence slope [5]: -1.3e-05 (inactive) | slope [6]: 0.00688 (inactive) | inhibition [7]: 18.3% (inactive) | inhibition [8]: 26.1% (inactive)

O=C(c1ncc[nH]1)c1ccccc1C(=O)N1CCOCC1
cell count [1]: 399 | inhibition [1]: 15.2% (inactive) | inhibition of aggregation [2]: 27.9% (inactive) | nuclei count [2]: 111% | inhibition [3]: -232% (inactive) | nuclei count [3]: 116% | fluorescence slope [4]: -0.515 (inactive) | NADPH fluorescence slope [5]: -0.000166 (inactive) | slope [6]: 0.00482 (inactive) | inhibition [7]: -6.47% (inactive) | inhibition [8]: 4.36% (inactive)

CC(C)C(C(=O)Nc1ccc2c(c1)OCO2)N1C(=O)c2ccccc2C1=O (centres undefined)
cell count [1]: 696 | inhibition [1]: -1% (inactive) | inhibition of aggregation [2]: 10.6% (inactive) | nuclei count [2]: 109% | inhibition [3]: 77.1% (active) | nuclei count [3]: 85% | fluorescence slope [4]: -0.411 (inactive) | NADPH fluorescence slope [5]: -8.9e-05 (inactive) | slope [6]: 0.00641 (inactive) | inhibition [7]: 14.6% (inactive) | inhibition [8]: 25.5% (inactive)

O=C(NC1CCCCC1)N(Cc1ccc(F)cc1)Cc1nc2ccccc2c(=O)[nH]1
cell count [1]: 348 | inhibition [1]: 1.1% (inactive) | inhibition of aggregation [2]: -22.3% (inactive) | nuclei count [2]: 96.5% | inhibition [3]: -71.7% (inactive) | nuclei count [3]: 99% | fluorescence slope [4]: -0.333 (inactive) | NADPH fluorescence slope [5]: 3.6e-06 (inactive) | slope [6]: 0.0032 (inactive) | inhibition [7]: 21% (inactive) | inhibition [8]: 29% (inactive)

COc1cccc(NC(=O)CSc2nnnn2C(C)C)c1
cell count [1]: 738 | inhibition [1]: 6.1% (inactive) | inhibition of aggregation [2]: -20.3% (inactive) | nuclei count [2]: 109% | inhibition [3]: -4.8% (inactive) | nuclei count [3]: 123% | fluorescence slope [4]: -0.538 (inactive) | NADPH fluorescence slope [5]: -9e-05 (inactive) | slope [6]: 0.00723 (inactive) | inhibition [7]: 0.303% (inactive) | inhibition [8]: -4.86% (inactive)

CC(C)CCN(C)C1CCN(S(=O)(=O)c2ccc(F)cc2)CC1
cell count [1]: 638 | inhibition [1]: 0.8% (inactive) | inhibition of aggregation [2]: -2.4% (inactive) | nuclei count [2]: 82.9% | inhibition [3]: -35.4% (inactive) | nuclei count [3]: 121% | fluorescence slope [4]: -0.543 (inactive) | NADPH fluorescence slope [5]: 1.3e-05 (inactive) | slope [6]: 0.00577 (inactive) | inhibition [7]: 10.6% (inactive) | inhibition [8]: 40.9% (inactive)

O=C(CN1C(=O)COCC1=O)N1CCOCC1
cell count [1]: 377 | inhibition [1]: -7% (inactive) | inhibition of aggregation [2]: 11.7% (inactive) | nuclei count [2]: 108% | inhibition [3]: -35.1% (inactive) | nuclei count [3]: 112% | fluorescence slope [4]: -0.422 (inactive) | NADPH fluorescence slope [5]: -0.00011 (inactive) | slope [6]: 0.00596 (inactive) | inhibition [7]: 9.66% (inactive) | inhibition [8]: 23.7% (inactive)

Cc1cc(C(=O)Cn2cncn2)c(C)n1CCc1ccc(F)cc1
cell count [1]: 453 | inhibition [1]: -2.5% (inactive) | inhibition of aggregation [2]: 0.8% (inactive) | nuclei count [2]: 91.7% | inhibition [3]: -92.9% (inactive) | nuclei count [3]: 98.5% | fluorescence slope [4]: -0.48 (inactive) | NADPH fluorescence slope [5]: -4e-05 (inactive) | slope [6]: 0.00641 (inactive) | inhibition [7]: 0.317% (inactive) | inhibition [8]: 16.3% (inactive)

Cc1ccc2cc(CN(CC3CCCO3)S(=O)(=O)c3ccc4c(c3)OCCO4)c(=O)[nH]c2c1C (centres undefined)
cell count [1]: 478 | inhibition [1]: 2.4% (inactive) | inhibition of aggregation [2]: 8.6% (inactive) | nuclei count [2]: 110% | inhibition [3]: -42.1% (inactive) | nuclei count [3]: 135% | fluorescence slope [4]: -0.391 (inactive) | NADPH fluorescence slope [5]: -8.2e-06 (inactive) | slope [6]: 0.00544 (inactive) | inhibition [7]: 3.97% (inactive) | inhibition [8]: -19.6% (inactive)

CCCCN(C)Cc1c(O)ccc2c(-c3ccccc3)cc(=O)oc12
cell count [1]: 303 | inhibition [1]: 0.3% (inactive) | inhibition of aggregation [2]: 5% (inactive) | nuclei count [2]: 103% | inhibition [3]: -26.5% (inactive) | nuclei count [3]: 96.4% | fluorescence slope [4]: -0.158 (active) | NADPH fluorescence slope [5]: -2.3e-05 (inactive) | slope [6]: 0.00475 (inactive) | inhibition [7]: -3.57% (inactive) | inhibition [8]: 28.4% (inactive)
